Source: PubChem BioAssay (NCATS)
Inconclusive results are not listed. Where a call stands in place of a potency, no number is given. Active and inactive are the calls of the source. Calls come from the whole dose curve; as a rule, active = well fitted inhibition curve with a large enough effect; inconclusive = small, poorly fitted or top-dose-only effect; inactive = flat fitted curve, though single readings scatter.

tested on: MCC-26; experiment: qHTS assay to identify novel small-molecules to repurpose for Merkel cell carcinoma treatment (AID 1296009); details: MCC and control cell lines, CellTiter-Glo viability, 72 h; series mostly up to 46 µM; activity change, negative = cytotoxicity: at the top concentration; note: nearly all actives have a fitted effect of over 60% in size
Procedure, shortened: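 qHTS format: cells treated with library compounds in DMSO across 8 (NPC) or 11 (MIPE) concentrations. Readout after 72 hr at 37 degree celsius was CellTiter-Glo luminescence.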

SMILES	Potency	activity change, negative = cytotoxicity
CC(C)c1ccc2oc3nc(N)c(C(=O)O)cc3c(=O)c2c1	inactive	
c1cnc2cc3c(cc2n1)C1CNCC3C1		-0.754% (inactive)
Nc1nc(OCc2ccccc2)c2[nH]cnc2n1		-7.27% (inactive)
CCN(CC)CCOc1ccc(Cc2ccccc2)cc1	inactive	
O=C(NCCO[N+](=O)[O-])c1cccnc1	inactive	
Cc1cc(=O)c2c(O)c3c(O)cc(=O)c4c3c3c(cc(O)c1c23)C(C)(C)C=4O	inactive	
CCOC(=O)c1c(C)n(C)c2ccc(O)cc12	inactive	
Nc1ncn([C@H]2C[C@H](O)[C@@H](CO)O2)c(=O)n1	inactive	
NC(=O)Cc1cccc(C(=O)c2ccccc2)c1N	inactive	
Cc1ccc(NC(=O)c2ccc(CN3CCN(C)CC3)cc2)cc1Nc1nccc(-c2cccnc2)n1	inactive	
Cc1cc(=O)oc2cc(O)ccc12	inactive	
COc1ccccc1N1CCN(CCN(C(=O)C2CCCCC2)c2ccccn2)CC1		3.99% (inactive)
N[C@@H](Cc1cc(I)c(Oc2cc(I)c(O)c(I)c2)c(I)c1)C(=O)O	inactive	
Cc1nccn1CC1CCc2c(c3ccccc3n2C)C1=O (stereo unspecified)	inactive	
CN1CCC(=C2c3ccccc3CCc3sccc32)CC1	inactive	
CCC(C)(Oc1ccc(C2(c3ccc(OC(C)(CC)C(=O)O)cc3)CCCCC2)cc1)C(=O)O (stereo unspecified)		-3.98% (inactive)
CC(S)C(=O)NCC(=O)O (stereo unspecified)	inactive	
CCOc1cc(CC(=O)N[C@@H](CC(C)C)c2ccccc2N2CCCCC2)ccc1C(=O)O		-4.23% (inactive)
CNC[C@H](O)c1ccc(O)c(O)c1	inactive	
CC1Cc2ccccc2N1NC(=O)c1ccc(Cl)c(S(N)(=O)=O)c1 (stereo unspecified)	inactive	
COc1cc2c(cc1OC)C1CC(=O)C(CC(C)C)CN1CC2 (stereo unspecified)		-4.12% (inactive)
